From PubChem
In the library only some 2.3% were active in any assay of this set; here they are far more common.
CHO-K1_Ca_PAM: M1 PAM counterscreen hit in parental CHO-K1 cells; ATP EC20, Fluo-8 calcium fluorescence; 0% at ATP EC20, 100% at ATP max; activation, % at 3 µM; hit rate 0.02% among 360,000;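 active means activation above the run cutoff, the mean activation of all test compounds plus 3 SD, cut at about 40% in these data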;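 further: peak over basal fluorescence ratio in a 140 s read after ATP addition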
M1_PAM: potentiates human M1 receptor response to acetylcholine; P11229; CHO-K1 hM1, Fluo-8 calcium fluorescence, ACh EC20; 0% = ACh EC20, 100% = maximal ACh; activation, % at 3 µM; hit rate 0.088% among 360,000; AID 588819; in the data active means activation above about 19%, passing the limit was not always enough
M1_ag: activates human CHRM1 receptor. P11229. CHO-K1 hM1, Fluo-8 calcium fluorescence, agonist mode; 0% DMSO, 100% acetylcholine EC100. activation, % at 3 µM. hit rate 0.33% among 360,000. AID 588814;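 active means activation above the run's mean compound activation plus 3 SD, cut at about 16% in these data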;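 further: peak over basal fluorescence ratio within a 140 s kinetic read after compound addition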
M1_ag_parental: counter-screen for M1 agonists: effect in parental CHO-K1 cells | Fluo-8 calcium fluorescence; scaled to maximal ATP response, vehicle zero | activation, % at 3 µM | hit rate 0.48% among 360,000; in the data active means activation above about 15%;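 further: untransfected CHO-K1 host cells lacking M1 receptor as counterscreen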
CHO-K1_Ca_antag: counter-screen for M1 antagonists: effect in parental CHO-K1 cells | ATP-induced calcium, Fluo-8 fluorescence | inhibition, % at 3 µM | hit rate 0.6% among 360,000;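 active means inhibition above a per-plate cutoff, the plate's mean sample inhibition plus 3 SD, cut at about 24% in these data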;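 further: 0% = DMSO plus EC80 ATP and 100% = DMSO alone without ATP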
M1_antag: blocks human M1 muscarinic receptor; P11229; CHO-K1 hM1, Fluo-8 calcium fluorescence, ACh EC80 antagonist; inhibition, % at 3 µM; hit rate 1.3% among 360,000;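 active means percent inhibition above its own plate's cutoff, namely the mean of that plate's compound wells plus 3 SD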;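 further: peak over basal fluorescence ratio during 140 s after agonist addition; 0% = ACh EC80 plus DMSO and 100% = DMSO alone without agonist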
The depositor's hits bear a star.

SMILES CHO-K1_Ca_PAM M1_PAM M1_ag M1_ag_parental CHO-K1_Ca_antag M1_antag
O=C(Nc1ccncc1)Nc1ccc(F)c(Cl)c1 0 0 4 11 24* 8
Cc1cc(C)c(OCCNCc2ccccc2)c(C)c1 23 7 -1 20* -8 -10
CC1=CC2=NC(=O)/C(=C/c3coc4ccc(Cl)cc4c3=O)C(=N)N2O1 -11 -10 29* 56* 27* 31
CC(C)(CO)NCc1cc(Br)ccc1OCc1ccccc1 13 5 -10 1 -21 -1
CCOC(=O)c1c(NC(=O)COC(=O)c2cnccn2)sc(C)c1C 16 5 -6 -1 -4 -6
